Our source for the outcome values is PubChem BioAssay AID618 (Sanford-Burnham Center for Chemical Genomics, 2007).

Hit rate of the full screen: of about 87,000 compounds, about 540 (0.62%) were called active. The rule behind the calls is not given here. For the sample, actives were picked, then their nearest neighbours and some compounds at random. Measured potencies and affinities stand elsewhere.

This experiment can be described thus: inhibitors of MT1-MMP promoter transcription, cell-based, luciferase reporter, luminescence (AID 618).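 Note: actives suppress MT1-MMP promoter-driven transcription so potencies describe inhibitors.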 Conditions: MT1-MMP promoter luciferase reporter cells. For orientation: In a reporter assay the amount or activity of a reporter protein is the signal.
For `C=CCn1c(SCC(=O)c2ccccc2)nnc1-c1cc2ccccc2o1`, the compound was classed as inactive. The result for `Cn1c(=O)c2c(nc(NCc3cccnc3)n2Cc2cccc(C(F)(F)F)c2)n(C)c1=O` reads “inactive”; that for `CCOC(=O)Cc1csc(NC(=O)c2cc3c(s2)CCCC3)n1`, “inactive”; that for `CCCCCOc1ccc(C(=O)C(c2ccccc2)N2CCOCC2)cc1` (stereo not drawn), “inactive”. Consider `O=C(Nc1ccccc1)N1CCc2ccccc21`, for which the result was inactive. As for `COc1cc(-c2nc(S(=O)(=O)c3ccc(C)cc3)c(N(C)C)o2)cc(OC)c1OC`, the result was inactive. `O=C(CNC(=O)c1ccco1)NCC(=O)OCc1cccc(Cl)c1`: the outcome was inactive. For `COc1ccc(-c2nc(-c3ccc(Br)cc3)no2)c(OC)c1` the value was “inactive”; for `CSc1ccc2c(c1)N(CCC1CCCCN1C)c1ccccc1S2` (stereo not drawn), “active”. As for `Nc1nc2ccc(-c3nc4ccccc4o3)cc2s1`, the result was inactive. For `N#Cc1c(/N=C/c2cccs2)sc2c1CCCCC2` the value was “active”; for `O=c1oc2ccccc2n1CCCOc1ccccc1`, “inactive”; for `O=C(CSc1nnc(-c2cccs2)o1)c1cccs1`, “inactive”. For `O=C1CSC(=NC2CCCCC2)N1` the value was “inactive”. With `CC1CC(C)CN(c2oc(-c3ccco3)nc2C#N)C1` (stereo not drawn), the call was inactive. For `c1cc(-c2nc3cc(Cc4ccc5oc(-c6ccncc6)nc5c4)ccc3o2)ccn1` the value was “inactive”; for `Fc1ccc(Cn2c(-c3cscn3)nc3ccccc32)c(Cl)c1`, “inactive”; for `Cc1cccc(NC(=O)CSc2nnc(-c3ccccc3C)o2)c1`, “inactive”. As to `Cc1cc2c(c(=O)n1C1CC1)C(c1cccc(Cl)c1)C(C#N)=C(N)O2` (stereo not drawn), the outcome was inactive. Regarding `CSc1nc2nc(C(F)(F)F)cc(-c3ccccc3)n2n1`, the result was inactive.

Regarding `CC(C)C(=O)N1CCc2cc(-c3csc(N)n3)ccc21`, the call was inactive.

For `Cc1nc2ncnn2c(Nc2ccc3c(c2)OCO3)c1Cc1ccccc1`, the result was inactive. For the compound `Cc1cc(NC(=O)COC(=O)c2n[nH]c3ccccc23)no1`, the outcome was inactive. The result for `CCn1cc(C(=O)N2CCCC2)c(=O)c2cc(S(=O)(=O)N(C)C)ccc21` reads “inactive”; that for `O=C(c1cc(-c2ccc(Cl)cc2Cl)on1)N1CCN(C(=O)c2ccco2)CC1`, “inactive”. Consider `COC(=O)c1ccc(-c2nc3ccccc3o2)cc1`, for which the result was inactive. For the compound `c1ccc(C2C3=C(CCCC3)Nc3ncnn32)cc1` (stereo not drawn), the call was inactive. On to `NCc1ccc(-c2nc3ccccc3o2)cc1`, for which the compound was called inactive.

For the compound `CC(C)(C)C(=O)Nc1ccc(-c2cn3ccsc3n2)cc1`, the compound was classed as active. For `COc1ccc(CCNC(=O)N2CCOCC2)cc1` the value was “inactive”; for `CN(CC(=O)N1CC(=O)N(CCc2ccccc2)C(=O)C1)S(=O)(=O)c1cccc2nsnc12`, “inactive”; for `COc1ccccc1NC(=O)CSc1nnc(-c2ccccc2)o1`, “inactive”. Regarding `CCCC(=O)Nc1ccc(Cl)c(NC(=O)c2cccnc2)c1`, the call was inactive.
